The list is not random: actives were taken first. Their share in the collection is about 9.3%.
FMDV antiviral – foot and mouth disease virus antiviral activity; FMDV antiviral cell-based qHTS; AID 1159524; 410,000 compounds, 1.2% hits; Potency, µM (doses to about 57.9 µM), for inactives: top-dose activity change, negative = inhibition, most hits filed as inhibitors; calls by dose curve; tested in HEK293T cells; also: read-out not given here; potency is read from the fitted curve at half-maximal effect; nearly all actives have a fitted effect of over 45% in size
HCV inhibitor – inhibitors of hepatitis C virus infection; Huh7.5.1 HCVcc-Cre infection, luciferase reporter, 44 h; Potency, µM (titrated, usually from 41.8 µM), for the others: at the top dose activity change, negative = inhibition, hits mostly inhibitors; 340,000 compounds, 3.4% hits; also: potency is read from the fitted curve at half-maximal effect
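Cells (1,000/well) were plated 4 h before compound, then infected with HCVcc-Cre virus (~0.5 moi). After 44 h further culture, infection was read as luciferase luminescence following a 15 min substrate incubation at room temperature.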
HCMV inh – inhibitors of human cytomegalovirus | 410,000 compounds, 4.5% hits | HFF cells, HCMV-luciferase reporter, 72 h; stronger effect = lower value | activity change, negative = inhibition, % at 57.5 µM; in the data active = activity change below about -60%; inconclusive = no clear call, values can overlap the other calls; inactive = above about -39%
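HFF cells seeded 16 h at 37C, treated with compounds, infected with luciferase-reporter HCMV at MOI 1 PFU/cell; luciferase read at 72 h post infection, normalized to buffer-only and Salinomycin controls.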
Sm TGR block – inhibitors of Schistosoma mansoni thioredoxin glutathione reductase | Potency, µM (top dose mostly 114 µM), for inactives: at the highest dose activity change, negative = inhibition, usual class: inhibitors | 360,000 compounds, 3% hits | Q962Y6 | purified TGR, DTNB reduction, TNB absorbance 405 nm; also: potency is read from the fitted curve at half-maximal effect; nearly all actives have a fitted effect of over 60% in size
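TGR 20 nM + NADPH 100 uM (dispensed conc.), cpd preinc 15 min RT; start with NADPH (500 uM addition) then DTNB (15 mM addition). Kinetic TNB absorbance, 405 nm filter. Four-parameter Hill fit across titration.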
VACV mCherry inh – inhibitors of vaccinia virus infection (mCherry reporter signal); Potency, µM (top dose mostly 36.5 µM), without a hit: at the highest dose activity change, negative = inhibition, hits mostly inhibitors; Vaccinia virus mCherry reporter infection, fluorescence; 310,000 compounds, 0.63% hits; calls by dose curve; tested in A549 cells; also: potency is read from the fitted curve at half-maximal effect; nearly all actives have a fitted effect of over 35% in size
VACV Venus inh – inhibitors of vaccinia virus (Venus reporter); Vaccinia virus Venus reporter expression, fluorescence; Potency, µM (highest dose often 36.5 µM), inactives show top-dose activity change, negative = inhibition, hits mostly inhibitors; 330,000 compounds, 0.46% hits; AID 720580; calls by dose curve; tested in A549 cells; also: potency is read from the fitted curve at half-maximal effect; nearly all actives have a fitted effect of over 30% in size
Numbers without * were called inactive; i = inactive; ? = inconclusive; · = no result given; ! = not active in a repeat; [ ] = dose if it differs, or a comment. Unless noted, calls follow the shape of the dose curve; as a rule, active = well fitted curve in the direction sought with a large enough effect; inconclusive = small, poorly fitted or top-dose-only effect, or another doubt; inactive = no such curve, though single readings can be large; an effect the other way counts as inactive or inconclusive. % is scaled to controls: 0 for no effect and ±100 for the full control effect.

SMILES	FMDV antiviral	HCV inhibitor	HCMV inh	Sm TGR block	VACV mCherry inh	VACV Venus inh
CCn1c2ccccc2c2cc(CN3CCN(Cc4cc(OC)c(O)c(OC)c4)CC3)ccc21	-12%	·	?	35µM*	-6%	?
COc1coc(C(O)C[N+](=O)[O-])cc1=O (stereo not given)	7%	20%	-28	50µM*	-17%	2%
COc1cccc(Nc2nc(-c3sc(NC(=O)CC(C)C)nc3C)cs2)c1	-24%	-3%	24	-2%	?	?
Cc1c(C(=O)N2CCc3ccccc3C2)oc2ccc(S(=O)(=O)N3CCCCCC3)cc12	-3%	8.9µM*	-32	-1%	-19%	?
CCOc1ccccc1NC(=O)CN(c1cc(C)cc(C)c1)S(=O)(=O)c1c(C)nn(C)c1C	0%	·	-23	3%	-22%	-13%
CCOP(=O)(C1=C(O)C(=O)C(C(C)(C)C)=CC1=O)c1ccccc1 (stereo not given)	?	6%	11	1.4µM*	5%	2%
O=C(c1ccccc1)c1ccc(OCC(O)CN2CCN(S(=O)(=O)N3CCCCC3)CC2)cc1 (stereo not given)	14µM*	?	-67*	8%	·	·
O=C1N/C(=C/c2ccco2)C(=O)N1Cc1ccccc1F	-14%	-5%	0	56µM*	-11%	-4%
CC(=O)c1sc(=S)n(Cc2ccccc2)c1C	-9%	-4%	?	-5%	·	·
O=[N+]([O-])c1ccccc1S(=O)(=O)N1CCN(c2nc(-c3ccccc3)nc3ccccc23)CC1	·	·	·	·	-11%	-14%
Cc1cc(C)n(S(=O)(=O)c2ccc(Cl)cc2)n1	3%	18%	-1	-5%	-9%	-12%
COc1cc(/C=C2/CC/C(=C/c3ccc(O)c(OC)c3)C2=O)ccc1O	-4%	13µM*	0	45µM*	-15%	170%
O=C(NNc1ccccc1)c1ccc(Cl)c(Cl)c1	18%	?	-77*	·	-9%	-9%
CCS(=O)(=O)CCSc1nc2ccccc2s1	1%	9%	-12	0%	·	-12%
COc1ccc(CNC(=O)c2cccc3c(-c4ccc(F)c(F)c4)coc23)cc1OC	-26%	·	·	·	11%	-18%
Cc1cc(C(=O)NCC(c2ccco2)N(C)C)ccc1[N+](=O)[O-] (stereo not given)	-1%	-1%	8	-19%	4%	-3%
CCOc1ccc(-c2cc3cc(OC)c(OC)cc3c(C)n2)cc1	-7%	?	6	-8%	5%	-1%
Cc1ccccc1CN1C[C@@H]2C[C@@H](c3cn[nH]c3-c3ccc(F)cc3)N3CCC[C@@]23C1=O	15%	?	-71*	-5%[57.1 µM]	?	-15%
NC(=O)CSc1nnc(-c2ccccn2)n1Cc1ccco1	-7%	5%	17	-11%	-11%	-3%
CCCC1(C(=O)OC)NC(c2ccco2)C2C(=O)N(c3ccc(C)cc3)C(=O)C21 (stereo not given)	10%	-34%	19	-28%	·	·
COc1cc2c(NC3CCN(C)CC3)nc(N3CCCN(C)CC3)nc2cc1OCCOCCN1CCCC1	·	·	·	·	-10%	-10%
CCNc1ccc(Br)cc(C(=O)/C=C/c2ccccc2Cl)c1=O	?	13µM*	-103*	·	·	·
Cc1cccc(-n2c(-c3ccc([N+](=O)[O-])cc3)nc3ccccc3c2=O)c1	-16%	2%	?	-15%	i	-5%
COc1cc2nc(N3CCCN(C)CC3)nc(NC3CCN(Cc4ccccc4)CC3)c2cc1OC	·	·	·	·	?	11µM*!
COC(=O)C1=C(C)NC(=O)/C1=C\c1cc(C)n(-c2ccc(F)cc2)c1C	19%	-3%	9	·	-17%	-13%
SMILES	FMDV antiviral	HCV inhibitor	HCMV inh	Sm TGR block	VACV mCherry inh	VACV Venus inh
Cc1ccc(CSc2nnc(CCNC(=O)OC(C)(C)C)o2)cc1	?	4%	14	1%	-9%	-1%
COc1ccc(O)c(-c2c(-c3ccc(Cl)cc3)n[nH]c2C)c1	?	-4%	1	50µM*	-26%	?
COc1ccc(CCC(=O)N2CCCSC2=Nc2ccc(C(C)=O)cc2)cc1	-2%	29%	3	-2%	i	-16%
Clc1ccc(C(c2ccccc2)c2c[nH]c3ccccc23)s1 (stereo not given)	0%	·	-67*	-1%	-25%	-20%
COC(=O)c1cc(C)sc1NC(=O)C1CC(=O)NN1Cc1ccccc1 (stereo not given)	12%	3%	-11	4%	·	·
Cc1ccc(NC(=O)c2cc(=O)[nH]c3ccc(S(=O)(=O)N4CCOCC4)cc23)nc1	-21%	-14%	2	-15%	-19%	-9%
O=C(CCCCCNc1nc(=S)[nH]c2ccccc12)NCCc1c[nH]c2ccccc12	?	20µM*	-29	-2%	-15%	-18%
C=CCOc1ccc(/C=C2\SC(N)=NC2=O)cc1OC	0%	-12%	116	0%	·	·
COc1ccc(Br)cc1C(=O)Nc1cc(C)cc(C)c1	-23%	5.6µM*	-37	3%	-15%	-9%
CC1CCCN(c2cccc3c2S(=O)(=O)N([C@H](C)c2ccccc2)C[C@@H](COCc2ccccc2)O3)C1 (stereo not given in full)	·	·	-82*	·	·	·
Cc1sc2ncn(CCC(=O)O)c(=O)c2c1C	-26%	6%	4	2%	·	-19%
Cc1cc(O)cc(O)c1C(=O)O	9%	·	·	·	-6%	-4%
Cc1cccc(OCc2cc(=O)n3c(-c4ccccc4)csc3n2)c1C	-2%	·	-103*	1%	-15%	-10%
C=CCN(CC=C)CC(=O)Nc1ccc(S(N)(=O)=O)cc1	-18%	14%	-10	-2%	·	-9%
CC(=O)COc1ccc2oc(=O)cc(-c3cc4ccccc4o3)c2c1	-17%	14µM*	-11	20%	·	·
CC(=O)c1cccc(OCc2cc(C(=O)N3CC4C[C@@H]5CC3C[C@H](C4)C5)no2)c1	-9%	?	-10	32µM*	·	·
Cc1nsc(Nc2ccc([N+](=O)[O-])cc2)c1C#N	-9%	-15%	-64*	9%	-13%	-2%
CC(NC(=O)CN1C(=O)NC(Cc2ccccc2)(Cc2ccccc2)C1=O)C12CC3CC(CC(C3)C1)C2 (stereo not given)	-4%	-15%	23	8%	10µM*	?
CCOc1ccccc1CNS(=O)(=O)c1ccc(-c2cnc(C3CC3)o2)cc1	?	?	-69*	7%	?	?
